# Bioassay records: PubChem, University of Kansas High Throughput Screening Laboratory
# mHTT-CaM PPI inh: mutant huntingtin-calmodulin interaction inhibitors – biochemical, AlphaScreen, primary screen | AlphaScreen His-mHTT/GST-CaM binding, luminescence | actives 3.6% (n = 190,000) | inhibition, % at 15 µM;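 further: 0% = both proteins with DMSO and 100% = one protein alone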
# Pf apPOL inh: Pf-apPOL inhibitors, biochemical, fluorescence; Plasmodium falciparum apicoplast DNA polymerase (apPOL); Recombinant Pf-apPOL, molecular beacon fluorescence, 1.5 h; inhibition, % at 10 µM; actives 0.25% (n = 210,000); AID 1794808, 2022
# * = called active by the depositor; / = no result shown. This is a sample that favours compounds with a hit; in the whole collection about 3.6% have one here. No stated cut-off is given here; in the data, active means inhibition above about 50%; inactive means the rest.
SMILES,mHTT-CaM PPI inh,Pf apPOL inh
COC(=O)C1CN(Cc2ccc(F)cc2)CCS(=O)(=O)N1Cc1ccc(C(F)(F)F)cc1 (configuration not stated),69*,-3
COc1ccc(C2=NN3C(C2)c2cccc(OC)c2OC3(C)C)cc1 (configuration not stated),51*,-18
Cc1cc(Cl)ccc1NC(=O)CN1CCN(Cc2ccc3c(c2)OCO3)CC1,54*,-7
CCOc1ccccc1C(=O)N1CCc2cc(OC)c(OC)cc2C1COc1ccc(OC)cc1 (configuration not stated),39,-2
O=C(NCCc1ccccc1)c1cnn2c3c(cnc12)CCCC3,8,-4
Cc1ccc(-c2csc(/C(C#N)=C/c3ccco3)n2)cc1,-10,53*
CCCN1C(=O)c2ccccc2NC1c1ccc(OC)c(COc2cccc(OC)c2)c1 (configuration not stated),-4,2
CS(=O)(=O)N(CC(=O)NCc1ccccn1)c1ccc(Cl)c(Cl)c1,10,-10
NNc1ncc(Cl)cc1Cl,100*,-30
Cc1ccc(NC(=O)N2CCOc3ccc(C)cc32)c(C)c1,5,-10
COc1cc2c(cc1OC)C(CC(=O)Nc1ccc(C)cc1C)=NC(C)(C)C2,-5,28
CN(C)c1ccc(NC(=O)c2ccc(N(C)C)cc2)cc1,72*,-3
CCOc1cc(/C=C2\NC(=O)N(Cc3ccc(Br)cc3)C2=O)ccc1OCC(=O)O,19,-2
COc1cccc(Oc2coc3cc(OCc4ccc([N+](=O)[O-])cc4)ccc3c2=O)c1,-8,-7
CCC(Sc1nc2ccccc2o1)C(=O)Nc1nnc(C)s1 (configuration not stated),0,85*
O=C(Nc1cccc(F)c1)N1CCC2(CC1)Nc1cc(F)ccc1-n1cccc12,87*,-1
CSc1cccc(NC(=O)CN2CCC3(CC2)N=C(c2ccc(C)cc2)C(=O)N3)c1,26,-3
Cc1ccc(C2CC(C(F)(F)F)n3nc(C(=O)NCc4cccnc4)cc3N2)cc1 (configuration not stated),14,4
O=C(NCc1ccco1)N1CCC2(CC1)Nc1cc(F)ccc1-n1cccc12,47,3
CCOc1cc(/C=C2\SC(=O)N(C)C2=O)c(Br)cc1O,12,-16
COc1cc(C(C[N+](=O)[O-])c2c(C)[nH]c3ccccc23)ccc1O (configuration not stated),61*,1
CN(C)c1ccc(C(=O)N=c2sc3cc([N+](=O)[O-])ccc3n2C)cc1,-5,7
O=C(c1ccc(C(F)(F)F)cc1)N1CCN(c2nc(CN3CCOCC3)cs2)CC1,4,-4
COc1ccc(CN2COc3ccc4c(=O)c(-c5ccccc5)coc4c3C2)cc1OC,4,-4
CCN1CCn2cc(S(=O)(=O)Nc3ccc(F)cc3C)cc2C1=O,-2,-8
SMILES,mHTT-CaM PPI inh,Pf apPOL inh
COCc1cc(CN2CCCC2)c(O)c2ncccc12,100*,3
Cc1n[nH]c(C)c1CCCOc1ccc([N+](=O)[O-])cc1,-4,1
COc1cccc(CNS(=O)(=O)c2ccc3[nH]c4c(c3c2)CCCCC4)c1,73*,-7
Cc1ccc(O)c(NC(=O)c2nn3c(c2Cl)NC(c2ccccc2)CC3C(F)(F)F)c1 (configuration not stated),54*,-2
Cc1ccc2nc(-c3ccc(N=Cc4ccccc4O)cc3)sc2c1,/,-1
Cc1nc2c(C(=O)NC3CCCCC3)cnn2c(C)c1Cc1cccc(Br)c1,43,-4
O=S(=O)(c1ccc(F)cc1)N1CCC(n2c(-c3ccoc3)nc3cccnc32)C1 (configuration not stated),14,0
Cc1cc2c(cc1C)-c1c(ssc1=Nc1ccc(S(N)(=O)=O)cc1)C(C)(C)N2,20,/
O=c1oc2ccc(O)cc2s1,27,/
COCCNC(=O)C1(C)CCC(=O)N1Cc1ccc(OC)cc1 (configuration not stated),-4,1
COc1ccc(C=C2Oc3c(ccc4c3CN(c3ccc5c(c3)OCCO5)CO4)C2=O)cc1OC,3,3
Cc1ccnc(Nc2nc(-c3cccs3)cs2)c1,25,-5
CCc1ccc(NC(=O)c2coc(=O)c3ccccc23)cc1,-2,-1
Cc1nnc(-c2cccn2CC(=O)Nc2cc(Cl)ccc2C)o1,-5,-2
O=C1CC(c2ccc(Cl)cc2)CC2=C1C(c1cccc([N+](=O)[O-])c1)Nc1ccccc1N2 (configuration not stated),62*,-4
COc1ccccc1CNS(=O)(=O)c1ccc(C)c([N+](=O)[O-])c1,-1,-1
Cc1cccc(NC(c2ccc(Cl)cc2)c2ccc3cccnc3c2O)n1 (configuration not stated),98*,-12
O=C(OC1Cc2c(O)cc(O)cc2OC1c1cc(O)c(O)c(O)c1)c1cc(O)c(O)c(O)c1 (configuration not stated),/,54*
CC(=O)Nc1ccc(-c2cn3nc(-c4ccccc4)sc3n2)cc1,58*,0
Cc1ccc(CNC(=O)CCc2ccc3cc[nH]c3c2)cc1,3,-4
OCCN=Cc1c(O)n(-c2c(Cl)cccc2Cl)c2ccccc12,85*,-1
COc1cc2c(cc1OC)C(C(=O)NC(C)C)C(c1cccnc1)N(C)C2=O (configuration not stated),4,-8
Cc1nc(C(=O)NCc2ccc(N3CCCCC3)cc2)c(C)n1C1CCN(C)CC1,44,-7
